Here are results for 16 molecules from PubChem BioAssay AID651756 (Johns Hopkins Ion Channel Center, 2012).

Entries with a potency or affinity are not part of this list. Calls of active or inactive are those of the source.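 How the source made its calls: active means dose curve could be fitted and remaining uptake under 40% of control at 33.3 µM; inactive means the rest.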

The target in the test is High affinity choline transporter 1 (Homo sapiens) (UniProt Q9GZV3). The experiment in a line: CHT inhibitors reducing choline uptake, dose response, orthogonal assay for CHT inhibitor project, cell-based, 3H-choline uptake, radioactive, HEK293 CHT LV-AA (AID 651756).
Chain of High affinity choline transporter 1 (Homo sapiens) (Q9GZV3 whole entry, looked up): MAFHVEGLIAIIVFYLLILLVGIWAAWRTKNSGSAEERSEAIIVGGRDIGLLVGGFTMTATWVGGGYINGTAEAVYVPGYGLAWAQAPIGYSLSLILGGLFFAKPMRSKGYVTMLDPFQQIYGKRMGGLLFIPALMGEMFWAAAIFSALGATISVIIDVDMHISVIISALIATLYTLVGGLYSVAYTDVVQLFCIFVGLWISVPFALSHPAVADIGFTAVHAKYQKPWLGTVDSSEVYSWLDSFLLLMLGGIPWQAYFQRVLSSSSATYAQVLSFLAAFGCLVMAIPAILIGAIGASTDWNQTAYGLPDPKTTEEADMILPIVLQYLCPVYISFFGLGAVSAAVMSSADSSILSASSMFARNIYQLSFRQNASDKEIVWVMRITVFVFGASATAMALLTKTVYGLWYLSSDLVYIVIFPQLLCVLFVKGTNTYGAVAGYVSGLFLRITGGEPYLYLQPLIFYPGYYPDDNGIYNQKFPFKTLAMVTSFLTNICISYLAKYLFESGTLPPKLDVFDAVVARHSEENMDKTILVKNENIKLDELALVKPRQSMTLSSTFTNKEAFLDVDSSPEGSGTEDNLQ

As for `O=C1CC2(CCCCC2)C(=O)N1c1ccc(S(=O)(=O)Nc2ccccn2)cc1`, the result was inactive.

Turning to `Cc1cccc(C(=O)Nc2ccc(S(=O)(=O)Nc3ccccn3)cc2)c1C`, the result was inactive.

Regarding `O=C(Nc1ccc(S(=O)(=O)Nc2ccccn2)cc1)c1cccc(Cl)c1`, the result was inactive.

Regarding `COc1cc(C)ccc1C(=O)Nc1ccc(S(=O)(=O)Nc2ccccn2)cc1`, the result was inactive.

As to `O=C(Nc1ccc(S(=O)(=O)Nc2ccccn2)cc1)c1cccc(C(F)(F)F)c1`, the result was inactive.

Turning to `O=C1CC(c2ccccc2)C(=O)N1c1ccc(S(=O)(=O)Nc2ccccn2)cc1` (stereo unspecified), the outcome was inactive.

Regarding `O=C1c2cccc(F)c2C(=O)N1c1ccc(S(=O)(=O)Nc2ccccn2)cc1`, the outcome was inactive.

Regarding `Cc1ccc(C(=O)Nc2ccc(S(=O)(=O)Nc3ccccn3)cc2)cc1`, the result was inactive.

For the molecule `Cc1cc(C)c(C(=O)Nc2ccc(S(=O)(=O)N(C)c3ccccn3)cc2)c(C)c1`, the outcome was inactive.

Regarding `Cc1cccc(C(=O)Nc2ccc(S(=O)(=O)Nc3ccccn3)cc2)c1`, the result was inactive.

Regarding `Cc1ccc(C(=O)Nc2ccc(S(=O)(=O)Nc3ccccn3)cc2)c2ccccc12`, the result was inactive.

With `O=C(Nc1ccc(S(=O)(=O)Nc2ccccn2)cc1)c1ccc(Cc2ccccc2)cc1`, the outcome was inactive.

As for `O=C(Nc1ccc(S(=O)(=O)Nc2ccccn2)cc1)c1ccc(Cl)cc1`, the outcome was inactive.

For the molecule `Cc1c(C(=O)Nc2ccc(S(=O)(=O)Nc3ccccn3)cc2)cccc1[N+](=O)[O-]`, the outcome was inactive.

For the molecule `Cc1ccc(C(=O)Nc2ccc(S(=O)(=O)Nc3ccccn3)cc2)c(C)c1`, the outcome was inactive.

For the molecule `O=C1c2cccc(Cl)c2C(=O)N1c1ccc(S(=O)(=O)Nc2ccccn2)cc1`, the outcome was inactive.
